Experimental data published in PubChem BioAssay AID1851 (National Center for Advancing Translational Sciences (NCATS), 2009).
Out of some 16,000 compounds screened, about 5,800 (36%) were called active. Another 23% or so got no clear call; they are omitted. Some of the results follow. Unmarked numbers belong to inactive results. The call rests on the fitted dose curve; in most records, active means well fitted curve in the direction sought with a large enough effect; inconclusive means small, poorly fitted or top-dose-only effect, or effect the other way; inactive means no such curve, though single readings can be large or run the other way.

biological target: Cytochrome P450 2C19 (Homo sapiens) (UniProt P33261); assay: Cytochrome panel assay with activity outcomes; details: recombinant CYP, pro-luciferin dealkylation, luminescence, p450-cyp2c19; series mostly up to 57.1 µM; activity, negative = inhibition: at the top concentration
On the % scale 0 is the no-effect control and ±100 the full control effect.

Chain of Cytochrome P450 2C19 (Homo sapiens) (P33261 whole entry, looked up): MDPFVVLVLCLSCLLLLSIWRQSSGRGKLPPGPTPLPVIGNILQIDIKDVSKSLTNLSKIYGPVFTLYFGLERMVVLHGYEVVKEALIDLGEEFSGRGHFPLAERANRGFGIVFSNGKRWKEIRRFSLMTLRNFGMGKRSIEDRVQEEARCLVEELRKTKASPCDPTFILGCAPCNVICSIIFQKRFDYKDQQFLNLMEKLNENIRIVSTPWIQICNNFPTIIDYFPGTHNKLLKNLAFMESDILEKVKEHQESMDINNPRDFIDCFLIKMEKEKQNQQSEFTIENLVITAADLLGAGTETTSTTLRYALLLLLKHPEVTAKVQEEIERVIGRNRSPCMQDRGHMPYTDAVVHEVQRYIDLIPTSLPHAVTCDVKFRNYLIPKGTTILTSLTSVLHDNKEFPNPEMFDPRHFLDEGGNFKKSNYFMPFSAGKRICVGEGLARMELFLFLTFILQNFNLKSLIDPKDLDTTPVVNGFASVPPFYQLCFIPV

SMILES	activity, negative = inhibition	AC50
COc1cc(C2C(C#N)=C(N)OC3=C2C(=O)CCC3)c([N+](=O)[O-])cc1OC (stereo unspecified)	-22.1%	
CCCC[C@@H]1CN2[C@H](c3ccc(Br)cc3)[C@@H](C)CC[C@H]2C(=O)O1	-43.3% [at 11.4 µM]	
O=C(CSCC(=O)OCn1nnc2ccccc2c1=O)Nc1ccc(Cl)cc1		11.2 µM (active)
Cc1ccccc1OCCNC(=S)Nc1ccccc1		0.794 µM (active)
COc1cccc(/C(O)=C2/C(=O)C(=O)N(CCCN3CCOCC3)C2c2ccncc2)c1 (stereo unspecified)	-13.8%	
CSc1nsc(SC)c1C(=O)Nc1ccc(C)cc1		8.91 µM (active)
CCCCOC(=O)CCc1c(C)[nH]c(=O)c(C#N)c1C		10 µM (active)
COC(=O)c1[nH]c2ccc(Br)cc2c1NC(=O)CN1CCCc2ccccc21		7.94 µM (active)
CCCCNC(=S)NNC(=O)c1csc2c1CCC(C)C2 (stereo unspecified)		3.98 µM (active)
CCN(CC)[C@@H](C)CN1c2ccccc2Sc2ccccc21	-42.8% [at 25.6 µM]	
CO[C@H]1COC(=O)[C@H](C)COC(=O)C/C=C\[C@@H](C)[C@H](OC)COC(=O)C/C=C\[C@@H]1C	-42.3% [at 11.4 µM]	
CC(=O)N1CCC2(CCCN(c3ccccn3)C2)CC1	-20.4%	
O=c1c2ccccc2c(-c2ccccc2)nn1Cc1ccc(Cl)cc1		1.12 µM (active)
O=C(O)[C@@H]1CCCN1Cc1cc2ccccc2c2ccccc12	31.6% [at 11.4 µM]	
CS(=O)(=O)N1CCC2(CC1)CN(Cc1cc(C(F)(F)F)cc(C(F)(F)F)c1)C2	-36%	
O=C(Nc1cccc(-c2cnc3ccccc3n2)c1)c1ccc(Cl)cc1	12.6%	
COc1ccc2[nH]cc(CCNc3ncncc3-c3ccccc3C)c2c1		0.0501 µM (active)
CNc1ncnc2c1ncn2[C@@H]1O[C@H](CO)[C@@H](O)[C@@H]1O	-11.9% [at 25.6 µM]	
O=C(Oc1ccccc1N1C(=O)C2CCCCC2C1=O)c1ccccc1 (stereo unspecified)		25.1 µM (active)
Cc1cc2nc(-c3ccc(SCC(=O)N4CCc5ccccc54)nc3)[nH]c2cc1C		3.98 µM (active)
CC(C)CCn1nnnc1C(c1ccc(F)cc1)N1CCN(C(=O)c2ccco2)CC1 (stereo unspecified)		4.47 µM (active)
CC1CCCN(C/C=C/c2ccccc2[N+](=O)[O-])C1 (stereo unspecified)		8.91 µM (active)
COc1ccc(N2CCN(CCNC(=O)c3c(C)cc(=O)oc3C)CC2)cc1		inactive
Cn1cccc1C(=O)N1CCC2(CC1)CCN(c1cccc(-c3ccccc3)c1)CC2	-39.8%	
O=C(O)c1ccc(Sc2nnnn2-c2ccccc2)c([N+](=O)[O-])c1	-3.77%	
CC(C)/C(=N/[N+](C)(C)C)c1ccccc1	18.6% [at 11.4 µM]	
